Compound activity deposited in PubChem by National Center for Advancing Translational Sciences (NCATS).
ATXN viability: Viability Counterscreen for Primary qHTS for Inhibitors of ATXN expression; S2 cells (HEK-293 line with an ATXN2-luciferase reporter) viability, CellTiter-Fluor protease fluorescence, 24 h; 0.49% of 400,000 active; AID 651635, 2014; Potency, µM (series often up to 56.7 µM), actives largely listed as cytotoxic; also: nearly all actives have a fitted effect of over 40% in size
ATXN2 expr inh: Primary qHTS for Inhibitors of ATXN expression; HEK-293 ATXN2-luciferase reporter, luminescence, 24 h; Potency, µM (series often up to 57 µM), actives largely listed as inhibitors; 0.72% of 360,000 active; AID 1745845, 2022; also: nearly all actives have a fitted effect of over 55% in size
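ATXN2-luciferase reporter cells (luciferase flanked by upstream and downstream ATXN2 gene portions) were treated 24 h at 37 °C with compounds at up to 57 uM. SteadyGlo luminescence gave expression; GF-AFC fluorescence gave viability.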
HepG2 tox-1: qHTS for Inhibitors of TGF-b: Cytotox Counterscreen. 0.76% of 410,000 active. Potency, µM (titrated, usually from 46.1 µM), hits mostly cytotoxic. HepG2 CAGA-GFP viability, ATP luminescence, 18 h. AID 588856, 2011
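CellTiter-Glo luminescence gave cytotoxicity after 18 hours at 37 degrees C. The cells were HepG2 CAGA-GFP in 1% FBS DMEM, stimulated with 500 pg/mL TGF-beta after compound addition. %Activity was normalised to no-cell wells (complete cell-killing) and DMSO (no toxicity), and curves were fitted and classified.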
VP16 counter: VP16 counterscreen qHTS for inhibitors of ROR gamma transcriptional activity | Drosophila S2 Gal4-VP16 UAS-luciferase, luminescence, 20 h | Potency, µM (titrated, usually from 53.6 µM), actives largely listed as inhibitors | AID 2546, 2010 | 3.5% of 310,000 active;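 also: Gal4-VP16 expression switched on by copper sulfate through the metallothionein promoter; nearly all actives have a fitted effect of over 50% in size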
TGFb inhibitor: qHTS for Inhibitors of TGF-b; HepG2 CAGA-GFP TGF-b/SMAD3 reporter, GFP fluorescence, 18 h; TGF-beta stimulated, 500 pg/mL final; Potency, µM (doses to about 46.1 µM), usual class: inhibitors; 1.2% of 410,000 active; AID 588855, 2011; also: nearly all actives have a fitted effect of over 65% in size
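Smad-responsive CAGA-GFP expression was quantified in HEPG2 cells exposed to compounds and 500 pg/mL final TGF-beta for 18 h at 37 degrees C; unstimulated wells defined full inhibition.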
RORg inh: qHTS for inhibitors of ROR gamma transcriptional activity | Drosophila S2 Gal4-RORgamma UAS-luciferase reporter, 20 h | 5.4% of 310,000 active | Potency, µM (highest dose often 53.6 µM), most hits filed as inhibitors; also: nearly all actives have a fitted effect of over 60% in size
Target sequence (P51450 whole entry, looked up, the tested form may be a part): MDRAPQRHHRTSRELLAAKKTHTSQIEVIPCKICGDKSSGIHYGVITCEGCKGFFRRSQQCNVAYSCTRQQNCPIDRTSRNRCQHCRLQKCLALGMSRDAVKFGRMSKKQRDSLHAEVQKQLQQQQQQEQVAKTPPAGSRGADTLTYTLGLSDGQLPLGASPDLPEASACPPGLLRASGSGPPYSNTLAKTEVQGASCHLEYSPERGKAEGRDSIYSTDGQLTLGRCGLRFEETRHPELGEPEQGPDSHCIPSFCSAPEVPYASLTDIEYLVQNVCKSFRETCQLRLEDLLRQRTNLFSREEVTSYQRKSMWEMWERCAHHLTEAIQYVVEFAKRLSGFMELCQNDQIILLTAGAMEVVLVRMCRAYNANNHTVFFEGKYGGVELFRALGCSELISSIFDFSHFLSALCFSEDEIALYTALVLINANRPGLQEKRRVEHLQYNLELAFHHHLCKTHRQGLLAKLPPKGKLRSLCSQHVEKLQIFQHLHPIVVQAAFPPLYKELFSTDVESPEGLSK
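Luciferase reporter read in Schneider cells carrying Gal4-RORγ (mouse) and UAS-Photinus luciferase; cells given compound 1 h before 700 uM copper sulfate induction, then incubated 20 h at ambient temperature.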
TGFb CAGA inh: qHTS for Inhibitors of TGF-b: Confirmation of Cherry Picks | shares compounds with TGFb inhibitor | HepG2 CAGA-GFP TGF-b reporter, GFP fluorescence, 18 h; cells stimulated with TGF-beta, 500 pg/mL | Potency, µM (doses to about 46.1 µM), most hits filed as inhibitors | 63% of 1,600 active | AID 720534, 2013; also: nearly all actives have a fitted effect of over 65% in size
HepG2 tox-2: qHTS for Inhibitors of TGF-b: Cytotox Counterscreen for Cherry Picks; AID 720535, 2013; Potency, µM (doses to about 46.1 µM), actives largely listed as inhibitors; 27% of 1,600 active; HepG2 CAGA-GFP viability, ATP luminescence, 18 h; cells stimulated with TGF-beta, 500 pg/mL; shares compounds with TGFb inhibitor; also: nearly all actives have a fitted effect of over 70% in size
TGFb CCL64 inh: qHTS for Inhibitors of TGF-b: CCL64 Cells Orthogonal Assay for Cherry Picks; Potency, µM (highest dose often 46.1 µM), hits mostly inhibitors; shares compounds with TGFb inhibitor; 41% of 1,600 active; AID 720536, 2013; CCL64 CAGA-GFP reporter, TGF-b stimulated, GFP fluorescence, 18 h; also: nearly all actives have a fitted effect of over 65% in size
COP TGFb inh: qHTS for Inhibitors of TGF-b: Hit Validation in HepG2 Cells using COP promoter; shares compounds with TGFb inhibitor; HepG2 COP-GFP TGF-b reporter, GFP fluorescence, 18 h; cells stimulated by added recombinant TGF-beta; Potency, µM (top dose mostly 46.1 µM), actives largely listed as inhibitors; 3% of 1,600 active; AID 720537, 2013; also: nearly all actives have a fitted effect of over 70% in size
Large screens that a line does not name were inactive (follow-up assays come after a bar, where shown). An excerpt weighted towards active compounds, which were near 6.1% of everything screened. Calls follow the shape of the dose curve; as a rule, active = well fitted curve in the direction sought with a large enough effect; inconclusive = small, poorly fitted or top-dose-only effect, or another doubt; inactive = no such curve, though single readings can be large; an effect the other way counts as inactive or inconclusive.

O=C(Cn1nc(Cc2ccncc2)c2ccccc2c1=O)Nc1cccc(C(F)(F)F)c1	TGFb inhibitor inconclusive (no result: ATXN viability, ATXN2 expr inh, VP16 counter, RORg inh)
COc1cc(/C=N/Nc2nc3ccccc3s2)ccc1OC(=O)c1ccccc1F	VP16 counter inconclusive, RORg inh inconclusive
CCCN(c1ccccc1F)S(=O)(=O)c1cc(-c2cc(C)no2)ccc1C	TGFb inhibitor inconclusive (no result: ATXN viability, ATXN2 expr inh, VP16 counter, RORg inh)
Cc1ccccc1CN(CC(=O)Nc1cccc([N+](=O)[O-])c1)S(=O)(=O)c1ccc(Cl)cc1	ATXN viability inconclusive, VP16 counter inconclusive, TGFb inhibitor 11µM, RORg inh inconclusive | TGFb CAGA inh 10µM | HepG2 tox-2 inconclusive | TGFb CCL64 inh 2.3µM | COP TGFb inh inactive
CCOc1cccc(C(=O)N(Cc2ccc(CC)cc2)C2CCS(=O)(=O)C2)c1 (stereo not given)	none (no result: VP16 counter, RORg inh)
Cc1ccccc1NC(=S)NCCc1ccccc1	none
O=S1(=O)[C@H]2CC3O[C@]2(C[C@@H]3c2ccc(F)cc2)CN1Cc1ccc(Cl)cc1	TGFb inhibitor 7.1µM | TGFb CAGA inh inconclusive | HepG2 tox-2 inactive | TGFb CCL64 inh inactive | COP TGFb inh inactive
O=Cc1cn(CC(=O)Nc2ccc3c(c2)OCO3)c2ccccc12	ATXN viability inconclusive, TGFb inhibitor 7.1µM, RORg inh inconclusive | TGFb CAGA inh 8.2µM | HepG2 tox-2 3.3µM | TGFb CCL64 inh inactive | COP TGFb inh inactive
COc1ccc(CCNC(=O)c2c(C)oc3nc(C)nc(N4CCOCC4)c23)cc1OC	none (no result: ATXN viability, ATXN2 expr inh, VP16 counter, RORg inh)
CC1(C)Cc2c(cnn2-c2ccccc2)-c2c1c1ccccc1n2CC(O)CBr (stereo not given)	ATXN viability inconclusive, TGFb inhibitor inconclusive | TGFb CAGA inh inconclusive | HepG2 tox-2 inactive | TGFb CCL64 inh inconclusive | COP TGFb inh inactive
COc1ccc([C@H]2CC(=O)C=C(/C=C/c3ccccc3)C2)cc1OC	ATXN viability inconclusive, ATXN2 expr inh inconclusive, TGFb inhibitor 13µM (no result: VP16 counter, RORg inh) | TGFb CAGA inh inconclusive | HepG2 tox-2 inactive | TGFb CCL64 inh inconclusive | COP TGFb inh inactive
CCOC(=O)c1c(C)oc2c1c(C=NCc1ccccn1)c(O)c1ccccc12	ATXN viability inconclusive, ATXN2 expr inh inconclusive, VP16 counter inconclusive, TGFb inhibitor inconclusive, RORg inh 6.3µM | TGFb CAGA inh inconclusive | HepG2 tox-2 inconclusive | TGFb CCL64 inh 18µM | COP TGFb inh inactive
CCCOc1ccc(NC(=O)c2cc3cc(C)ccc3[nH]2)cc1	none
O=C(C#Cc1ccccc1)Nc1cccc(F)c1	ATXN viability inconclusive, ATXN2 expr inh inconclusive, TGFb inhibitor 4µM (no result: VP16 counter, RORg inh) | TGFb CAGA inh 2.1µM | HepG2 tox-2 6.5µM | TGFb CCL64 inh 5.8µM | COP TGFb inh inactive
